Screening data from PubChem.
EWS-Fli block: blocks EWS/Fli oncoprotein-driven transcription. A673 NR0B1-luciferase reporter, viability-normalised. hit rate 0.67% among 350,000. inhibition, % at 12.6 µM. AID 651661;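 active means mean inhibition of at least 50% after viability correction, with every replicate also passing that limit; inconclusive means mean reaches 50% but only one of two replicates passes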;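 further: firefly luciferase signal divided by Alamar Blue viability fluorescence both relative to DMSO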
HIF-2a inh: blocks HIF-2a reporter activity; 786-0 RCC cells HIF-2a reporter, luciferase luminescence, overnight; inhibition, % at 18.8 µM; hit rate 0.72% among 360,000; AID 624352;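 active means inhibition of the luminescence signal of 40% or more relative to plate controls, in a single-dose primary screen at 18.75 µM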
KKLEB cytotox: counter-screen for CF NF-kB inhibitors: cytotoxicity | KKLEB CF airway cells viability, ATPlite luminescence, overnight; hits give low values; cells stimulated with P. aeruginosa culture filtrate | activity change (cytotoxicity), % at 5 µM | hit rate 0.36% among 360,000;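 active means corrected activity change at or below -50% at 5 µM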
CF NFkB block: blocks PAF-induced NF-kB reporter in cystic fibrosis cells; KKLEB NF-kB-GFP reporter, GFP fluorescence overnight; inhibition, % at 5 µM; hit rate 0.86% among 360,000; AID 588850;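 active means at least 50% inhibition at 5 µM, scaled per plate between neutral and stimulator controls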;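 further: PAF is a Pseudomonas aeruginosa culture filtrate used as stimulus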
PAX8 reporter: inhibitors of PAX8 transcriptional activity in RMG-I cells; inhibition, % at 12.6 µM; AID 652154; RMG-I TPO-luciferase reporter, SteadyGlo, 24 h; hit rate 1.2% among 360,000;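 active means mean replicate inhibition at least 60% with every replicate also reaching 60%; inconclusive means only one of the two criteria is met; inactive means mean below 60% and not all replicates reaching 60%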;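 further: luciferase light reporting Pax8 driven TPO promoter activity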
Numbers stand for hits; 0 = inactive; ? = inconclusive; - = no result given. This is a sample that favours compounds with a hit; in the whole collection about 2.1% have one here.

SMILES	EWS-Fli block	HIF-2a inh	KKLEB cytotox	CF NFkB block	PAX8 reporter
O=C(C1CCC1)N1[C@H](CO)[C@@H](c2ccccc2)C12CN(CCC(F)(F)F)C2	0	-	-	-	0
O=C1C(SCCO)=C(SCCO)C(=O)c2ccccc21	64	97	0	72	114
O=C(Nc1ccc(F)cc1)N1CC(=O)N2[C@H](CO)[C@@H](c3ccc(-c4ccccc4)cc3)[C@@H]2C1	60	-	-	-	0
COc1ccc(C(=O)Nc2cccc3cccnc23)cc1OC	0	0	0	0	-
Cc1ccc(-c2c[n+](CC(=O)N3c4ccccc4Sc4ccccc43)c3n2CCC3)cc1	0	0	0	0	90.6
COc1cc2c(c(OC)c1OC)-c1c(cc(OC)c(OC)c1OC)C[C@](C)(O)[C@@H](C)C2	0	0	0	0	0
Cc1c(C(=O)c2no[n+]([O-])c2C(=O)c2cnn(C)c2C)cnn1C	-	0	0	63	-
CCC(=O)Nc1ccc2c(c1)OC[C@@H](C)N(C(=O)NC(C)C)C[C@@H](C)[C@H](OC)CN(C)C2=O	0	-	-	-	0
C[C@H](CO)N1C[C@H](C)[C@H](CN(C)C(=O)C2CCC2)Oc2ncc(-c3cccc(C#N)c3)cc2C1=O	0	-	-	-	0
O=C(Cc1ccccc1)N1CC[C@H]2[C@H](CO)Nc3ccc(-c4cccc(F)c4)cc3[C@H]21	0	-	-	-	0
O=S(=O)(c1ccccc1)N1CCCCN2[C@H](CO)[C@H](c3ccc(-c4ccccc4F)cc3)[C@H]2C1	0	-	-	-	114
COCC(=O)N(C)C[C@H]1Oc2cc(C#CCC3CCCC3)ccc2S(=O)(=O)N([C@H](C)CO)C[C@H]1C	0	-	-	-	69
COc1cccc(/C=C2\SC(=S)N(CCC(=O)N3CCCCC3CCO)C2=O)c1 (stereo not given)	0	0	0	0	70
O=C(C[C@H]1C[C@H](C(=O)N2CCCCC2)[C@@]2(CCc3ccccc3)c3[nH]c4ccc(Cl)cc4c3CCN2C1=O)NCc1ccco1	0	0	0	0	73
O=C(C[C@H]1C=C[C@@H](NC(=O)Cc2cccnc2)[C@H](CO)O1)Nc1ccc(-c2ccccc2)cc1	0	-	-	-	0
O=C(/C=C/c1ccc(Cl)cc1Cl)N1CCN(c2ccccc2[N+](=O)[O-])CC1	0	0	0	0	118.6
C[C@H]1CN([C@@H](C)CO)C(=O)c2cc(NC(=O)Nc3ccc(C(F)(F)F)cc3)ccc2O[C@@H]1CN(C)Cc1ccc(Cl)c(Cl)c1	58	-	-	-	-
CN1C(=O)c2cc(NC(=O)C3CCC3)ccc2OC[C@H]2O[C@@H](CC(=O)NCCc3ccncc3)CC[C@H]21	0	-	-	-	0
C[C@@H]1CN([C@H](C)CO)C(=O)c2cc(NC(=O)Nc3ccccc3)ccc2O[C@@H](C)CCCCO[C@H]1CN(C)C(=O)Nc1ccc(C(F)(F)F)cc1	0	-	-	-	84
C[C@H](CO)N1C[C@H](C)[C@@H](CN(C)Cc2ccc(Cl)c(Cl)c2)OCCCC[C@H](C)Oc2ccc(NS(=O)(=O)c3ccccc3)cc2C1=O	0	-	-	-	84
C[C@@H]1CN([C@H](C)CO)C(=O)c2cccc(NC(=O)Nc3cccc4ccccc34)c2O[C@@H]1CN(C)S(=O)(=O)c1ccc(Cl)cc1	0	-	-	-	84
COc1ccc(-c2ccc([C@@H]3[C@@H](CO)N4CCCCN(C(=O)c5ccc6c(c5)OCO6)C[C@@H]34)cc2)cc1	0	-	-	-	0
Cc1c(CC(=O)NCCCCCC(=O)O)c(=O)oc2cc3c(cc12)CCC(C)(C)O3	0	0	0	0	0
CCCC#Cc1ccc2c(c1)O[C@@H](CN(C)C(=O)c1cnccn1)[C@H](C)CN([C@@H](C)CO)S2(=O)=O	0	-	-	-	-
Cc1ccnc(NC(=O)c2ccc(OCC3CCCO3)cc2)c1 (stereo not given)	70	0	0	0	0
SMILES	EWS-Fli block	HIF-2a inh	KKLEB cytotox	CF NFkB block	PAX8 reporter
CC(C)C(=O)Nc1ccc2c(c1)C(=O)N(C)[C@@H]1CC[C@@H](CC(=O)NC3CCCC3)O[C@H]1CO2	0	-	-	-	0
Cn1c(=O)c(C(=O)NNC(=O)c2ccc(Br)cc2)c(O)c2ccccc21	0	0	0	0	64
O=C(Nc1cc(S(=O)(=O)N2CCCCC2)ccc1Cl)c1ccccc1NS(=O)(=O)c1ccc(F)cc1	0	0	0	66	93
C[C@H]1CN([C@@H](C)CO)C(=O)c2cccc(NC(=O)Nc3cccc4ccccc34)c2O[C@H]1CN(C)CC1CC1	0	-	-	-	90
C[C@H]1CN([C@@H](C)CO)C(=O)c2cc(/C=C/c3ccccc3)cnc2O[C@@H]1CN(C)Cc1ccccc1	0	-	-	-	-
COc1cccc(C(=O)Nc2ccc3c(c2)C(=O)N(C)C[C@@H](OC)[C@H](C)CN(CCc2ccccc2)[C@H](C)CO3)c1	0	-	-	-	70.6
Cc1ccc(NC(=O)c2cc(S(=O)(=O)NCCC3=CCCCC3)ccc2F)cc1	0	0	0	0	64.1
COc1ccc(/C=C/C(=O)NCC(=O)N=Nc2c(O)[nH]c3ccc([N+](=O)[O-])cc23)cc1	0	0	0	78	0
Cc1ccc(S(=O)(=O)/N=C2/C=C(Sc3ncn[nH]3)C(=O)c3ccccc32)cc1	-	98	-58	100	-
CC(=O)N1c2ccccc2N(Cc2ccc(C)cc2C)C(=O)C1(C)C	54	0	0	0	0
COc1ccc2nc(N)sc2c1	-	0	0	0	-
COc1ccc(C(=O)c2sc(NC(C)C)nc2N)cc1OC	-	0	0	58	-
CCC(CC)C(=O)OCC(=O)C1(O)CCC2C3CCC4=CC(=O)CCC4(C)C3C(O)CC21C (stereo not given)	0	0	0	64	0
CN1c2ccc(C3=CCCCC3)cc2[C@H]2[C@H](CCN2C(=O)C2CC2)[C@@H]1CO	0	-	-	-	100
O=C(C1CCCC1)N1CC[C@@H]2[C@H](CO)Nc3ccc(C4=CCCCC4)cc3[C@@H]21	0	-	-	-	90
C=CCN1C(=O)[C@@]2(O[C@@H](CCO)[C@H]([Si](C)(C)c3ccc(OC)cc3)[C@H]2C)c2cc(N3CCC3=O)ccc21	0	-	-	-	0
CCN(C[C@H]1[C@H](c2ccccc2)[C@@H](CO)N1C(C)=O)C(=O)c1ccccn1	0	-	-	-	0
C[C@@H]1CN([C@@H](C)CO)C(=O)Cc2cc(NC(=O)CCC(F)(F)F)ccc2O[C@H]1CN(C)Cc1ccc(Oc2ccccc2)cc1	0	-	-	-	90
COc1cccc(C(=O)Nc2ccc3c(c2)C(=O)N(C)C[C@@H](OC)[C@H](C)CN(CCc2ccccc2)[C@@H](C)CO3)c1	0	-	-	-	0
N#Cc1ccc(C(=O)Nc2nc3ccccc3[nH]2)cc1	0	0	0	0	0
C=CCN1C(=O)C(C)(C)N(C(C)=O)c2ccccc21	0	0	0	0	0
COc1cc(/C=C/C(O)=C/C(=O)/C=C/c2ccc(O)cc2)ccc1O	0	0	0	0	63
Cn1c(=N)n(CC(=O)c2ccc(Br)s2)c2ccccc21	-	0	0	0	-
Oc1c(C(c2ccccn2)N2CCC(Cc3ccccc3)CC2)cc(Cl)c2cccnc12 (stereo not given)	0	-	-	-	83
COc1ccc(/C=C/C=O)cc1	0	-	-	-	0
